# Reference: PubChem BioAssay
# Activity calls are given as the source filed them. Unless noted, no rule for the calls is given here.
# Legend:
# [1] = compounds binding Alexa647 anti-His antibody – biochemical, small-molecule microarray, 635 nm fluorescence, artefact control for SMM control protein annotation, primary screen (AID 1128); settings: higher = more signal;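 also: score merges feature fluorescence with signal-to-noise for each printed compound spot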
# [2] = tested on: Human papillomavirus type 1a E7 protein (residues 1-88); experiment: HPV1a E7 small-molecule binders, primary screen, biochemical, small-molecule microarray, residues 1-88, 635 nm (AID 1129); settings: small-molecule microarray binding, fluorescence 635 nm; higher = more signal
# [3] = biological target: Focal adhesion kinase 1 (Homo sapiens) (UniProt Q05397); experiment: PTK2 protein binding on printed compound slides – biochemical, small-molecule microarray, 635/667 nm fluorescence, BSA, DTT, primary screen (AID 1130); settings: 635 nm fluorescence, higher = more signal;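 also: composite of spot emission at 667 nm and signal to noise over triplicate slides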
# Sequence of Focal adhesion kinase 1 (Homo sapiens) (Q05397 whole entry, looked up): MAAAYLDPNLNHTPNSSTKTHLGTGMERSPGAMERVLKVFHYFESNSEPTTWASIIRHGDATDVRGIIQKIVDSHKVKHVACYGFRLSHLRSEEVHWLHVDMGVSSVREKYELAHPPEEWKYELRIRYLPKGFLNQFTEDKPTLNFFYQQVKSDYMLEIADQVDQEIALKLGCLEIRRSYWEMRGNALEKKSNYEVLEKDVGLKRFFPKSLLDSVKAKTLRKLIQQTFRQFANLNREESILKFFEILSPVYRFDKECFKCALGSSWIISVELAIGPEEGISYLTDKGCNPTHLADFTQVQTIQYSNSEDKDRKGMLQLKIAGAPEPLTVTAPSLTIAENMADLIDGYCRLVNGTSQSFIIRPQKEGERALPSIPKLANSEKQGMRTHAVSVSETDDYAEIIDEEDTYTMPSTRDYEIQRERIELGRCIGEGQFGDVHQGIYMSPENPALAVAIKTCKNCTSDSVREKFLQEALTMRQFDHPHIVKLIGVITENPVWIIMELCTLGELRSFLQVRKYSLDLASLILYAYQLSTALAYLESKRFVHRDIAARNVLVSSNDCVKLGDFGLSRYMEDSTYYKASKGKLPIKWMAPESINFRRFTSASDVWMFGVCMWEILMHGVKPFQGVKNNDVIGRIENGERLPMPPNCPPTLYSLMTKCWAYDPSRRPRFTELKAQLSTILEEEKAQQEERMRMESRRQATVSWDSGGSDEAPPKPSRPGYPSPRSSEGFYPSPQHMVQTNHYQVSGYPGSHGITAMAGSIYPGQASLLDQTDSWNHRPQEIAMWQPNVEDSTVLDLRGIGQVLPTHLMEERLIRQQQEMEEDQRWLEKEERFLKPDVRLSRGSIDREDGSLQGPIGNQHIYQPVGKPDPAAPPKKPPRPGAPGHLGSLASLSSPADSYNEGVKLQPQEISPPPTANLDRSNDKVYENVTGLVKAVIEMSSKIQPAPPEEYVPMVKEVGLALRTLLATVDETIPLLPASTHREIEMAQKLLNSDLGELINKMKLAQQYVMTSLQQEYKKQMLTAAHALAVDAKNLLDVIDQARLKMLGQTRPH
# [4] = tested on: Fibrinogen (Alexa647-labelled); experiment: Alexa647-fibrinogen binding to printed small molecules – biochemical, small-molecule microarray, 635/667 nm fluorescence, artefact control for SMM control-protein annotation, profiling panel (AID 1131); settings: fibrinogen-A647 binding fluorescence, higher = more signal;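 also: z-score merges 667 nm fluorescence with per-spot signal-to-noise over triplicate slides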
# [5] = biological target: Follistatin (Homo sapiens) (UniProt P19883); experiment: FST protein binding to printed compounds – biochemical, small-molecule microarray, 635/667 nm fluorescence, primary screen (AID 1132); settings: 635 nm fluorescence, higher = more signal
# Sequence of Follistatin (Homo sapiens) (P19883 whole entry, looked up): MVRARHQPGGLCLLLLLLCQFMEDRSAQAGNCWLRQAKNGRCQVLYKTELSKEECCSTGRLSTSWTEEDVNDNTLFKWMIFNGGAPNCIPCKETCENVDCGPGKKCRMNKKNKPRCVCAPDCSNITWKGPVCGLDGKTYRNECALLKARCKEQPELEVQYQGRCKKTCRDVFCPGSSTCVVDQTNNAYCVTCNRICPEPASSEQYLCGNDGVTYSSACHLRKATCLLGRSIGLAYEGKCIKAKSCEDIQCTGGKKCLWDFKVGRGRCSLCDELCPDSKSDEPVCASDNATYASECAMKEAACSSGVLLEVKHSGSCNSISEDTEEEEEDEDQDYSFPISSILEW
# [6] = biological target: Fibroblast growth factor 2 (Homo sapiens) (UniProt P09038); experiment: basic fibroblast growth factor binding to printed compounds – biochemical, small-molecule microarray, 635/667 nm fluorescence, primary screen (AID 1133); settings: FGF2, fluorescence 635/667, higher = more signal
# Sequence of Fibroblast growth factor 2 (Homo sapiens) (P09038 whole entry, looked up): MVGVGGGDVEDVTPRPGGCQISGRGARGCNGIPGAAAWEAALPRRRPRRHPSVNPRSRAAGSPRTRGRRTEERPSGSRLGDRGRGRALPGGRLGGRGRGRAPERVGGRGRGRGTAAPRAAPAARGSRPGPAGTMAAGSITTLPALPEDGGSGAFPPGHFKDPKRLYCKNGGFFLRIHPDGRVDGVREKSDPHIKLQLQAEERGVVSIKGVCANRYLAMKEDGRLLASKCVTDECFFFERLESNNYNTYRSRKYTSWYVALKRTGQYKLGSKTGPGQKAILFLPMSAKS
# [7] = JC-1 mitochondrial potential readout, lung cancer cells – cell-based, A549, JC-1 fluorescence, basal, 24 h, 100 nL, profiling panel (AID 1138); settings: higher = more signal;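 also: A549 lung adenocarcinoma cells under basal conditions with no added stimulus; test concentration not given here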
# [8] = tested on: Lefty1; experiment: Lefty1 protein binding to printed compounds – biochemical, small-molecule microarray, 635/667 nm fluorescence, primary screen (AID 1139); settings: fluorescence 635/667, higher = more signal
# [9] = tested on: wheat germ agglutinin (Triticum aestivum), Alexa647-labelled; experiment: Alexa647-WGA lectin binding to printed small molecules – biochemical, small-molecule microarray, 635/667 nm fluorescence, artefact control for SMM control-protein annotation, profiling panel (AID 1140); settings: WGA-A647 binding, 635 nm fluorescence, higher = more signal;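 also: score merges 667 nm feature emission with signal to noise over triplicate slides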
# [10] = biological target: Luciferin 4-monooxygenase (Photinus pyralis) (UniProt P08659); experiment: inhibition of purified Photinus pyralis luciferase – biochemical, luminescence, purified enzyme, 2006 set, primary screen (AID 1141); settings: purified firefly luciferase, SteadyGlo luminescence, 30 min; higher = more signal, called active from +8 up or from −8 down;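 also: cell-free assay with purified firefly luciferase at 100 ng per well in PBS; test concentration not given here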
# Sequence of Luciferin 4-monooxygenase (Photinus pyralis) (P08659 whole entry, looked up): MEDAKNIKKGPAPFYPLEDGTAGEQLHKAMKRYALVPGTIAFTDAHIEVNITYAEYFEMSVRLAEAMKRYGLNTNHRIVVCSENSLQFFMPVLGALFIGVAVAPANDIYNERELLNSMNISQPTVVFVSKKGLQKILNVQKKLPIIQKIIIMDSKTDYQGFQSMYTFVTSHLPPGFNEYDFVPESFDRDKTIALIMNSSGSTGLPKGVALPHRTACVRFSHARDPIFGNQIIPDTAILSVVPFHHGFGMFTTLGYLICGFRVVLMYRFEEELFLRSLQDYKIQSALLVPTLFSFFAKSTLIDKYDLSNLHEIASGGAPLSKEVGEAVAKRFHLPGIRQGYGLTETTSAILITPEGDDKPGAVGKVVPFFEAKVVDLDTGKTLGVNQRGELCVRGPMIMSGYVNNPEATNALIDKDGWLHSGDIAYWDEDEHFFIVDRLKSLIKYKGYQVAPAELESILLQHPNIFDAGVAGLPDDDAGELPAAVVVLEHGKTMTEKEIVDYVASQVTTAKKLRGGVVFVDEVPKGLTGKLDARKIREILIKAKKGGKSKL
# [11] = tested on: Wnt5a (protein binding on small-molecule microarray); experiment: small molecules binding Wnt5a protein – biophysical, small-molecule microarray, 635/667 nm fluorescence, primary screen (AID 1142); settings: 635 nm fluorescence, higher = more signal;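 also: fluorescence read at 667 nm with signal to noise per printed feature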
# [12] = ATP-based viability of Huh7 replicon cells – cell-based, CellTiter-Glo luminescence, basal, 48 h, cytotoxicity control for HCV replication inhibitor project, primary screen (AID 1143); settings: higher = more signal, called active from +8 up or from −8 down;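 also: Huh7 hepatoma cells carrying a hepatitis C replication reporter with no stimulus; test concentration not given here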
# [13] = Pseudomonas biofilm growth suppression – PAO1 strain, BacTiter-Glo luminescence, LB-PBS, primary screen (AID 1144); settings: P. aeruginosa PAO1 biofilm, 12 h, higher = more signal
# [14] = basal CRE-LacZ reporter activity in PC12 – cell-based, unstimulated, primary screen (AID 1145); settings: no forskolin, luminescence, 4.5 h, higher = more signal, called active from +8 up or from −8 down
# [15] = forskolin-driven CRE-LacZ activity in PC12 – cell-based, CRE-LacZ reporter, forskolin-stimulated, primary screen (AID 1146); settings: luminescence, 4.5 h, higher = more signal, called active from +8 up or from −8 down;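 also: PC12 cells with 6xCRE LacZ reporter stimulated by forskolin 10 µM; beta-galactosidase reporter signal reflecting CREB driven transcription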
# [16] = biological target: Streptavidin (Streptomyces avidinii) (UniProt P22629); experiment: compounds binding control protein streptavidin – biophysical, small-molecule microarray, 635/667 nm fluorescence, artefact control for SMM compound annotation, primary screen (AID 1147); settings: higher = more signal;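 also: signal reflects streptavidin binding to arrayed compounds as a control protein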
# Sequence of Streptavidin (Streptomyces avidinii) (P22629 whole entry, looked up): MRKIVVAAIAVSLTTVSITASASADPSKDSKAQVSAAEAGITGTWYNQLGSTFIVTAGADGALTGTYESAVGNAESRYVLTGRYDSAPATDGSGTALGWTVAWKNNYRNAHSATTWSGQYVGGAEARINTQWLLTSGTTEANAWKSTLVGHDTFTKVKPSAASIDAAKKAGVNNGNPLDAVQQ
# [17] = probe aInhba binding on compound microarray – biochemical, small-molecule microarray, 635/667 nm fluorescence, primary screen (AID 1148); settings: higher = more signal;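 also: score merges 667nm spot fluorescence with signal-to-noise for antibody binding to printed compounds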
# [18] = biological target: Torsin-1A (Homo sapiens) (UniProt O14656); experiment: TOR1A wild-type binding on microarray – cell lysate, small-molecule microarray, lysate, 635/667 nm, primary screen (AID 1149); settings: COS7 hTOR1A-WT lysate, 635 nm fluorescence, higher = more signal
# Sequence of Torsin-1A (Homo sapiens) (O14656 whole entry, looked up): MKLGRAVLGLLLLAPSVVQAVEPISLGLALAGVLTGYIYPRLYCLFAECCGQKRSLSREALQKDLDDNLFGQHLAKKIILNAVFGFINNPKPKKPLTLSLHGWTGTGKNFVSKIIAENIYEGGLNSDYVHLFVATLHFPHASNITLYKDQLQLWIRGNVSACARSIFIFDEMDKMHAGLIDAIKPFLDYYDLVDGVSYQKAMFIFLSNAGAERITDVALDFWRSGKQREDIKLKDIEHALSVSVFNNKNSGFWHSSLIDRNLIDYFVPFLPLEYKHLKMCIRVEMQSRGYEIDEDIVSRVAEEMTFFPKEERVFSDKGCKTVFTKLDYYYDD
# [19] = biological target: Torsin-1A (Homo sapiens) (UniProt O14656); experiment: torsin A mutant lysate binding on microarrays – cell lysate, small-molecule microarray, COS7 lysate, 635/667 nm fluorescence, primary screen (AID 1150); settings: COS7 hTOR1A mutant lysate, 635 nm fluorescence, higher = more signal;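 also: score pools 667 nm emission and signal to noise measuring lysate protein binding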
# [20] = tested on: Sonic hedgehog protein (Shh); experiment: Sonic hedgehog microarray binding compounds – biochemical, small-molecule microarray, 635/667 nm fluorescence, primary screen (AID 1151); settings: 635 nm fluorescence, higher = more signal;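 also: Shh protein binding to compounds spotted on small-molecule microarray slides; score combines spot fluorescence intensity with signal-to-noise across triplicate slides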
Compound,composite z-score [1],composite z-score [2],composite z-score [3],composite z-score [4],composite z-score [5],composite z-score [6],z-score [7],composite z-score [8],composite z-score [9],z-score [10],composite z-score [11],z-score [12],z-score [13],z-score [14],z-score [15],composite z-score [16],composite z-score [17],composite z-score [18],composite z-score [19],composite z-score [20]
O=C1c2ccccc2[C@@]2(Cc3ccccc3N(Cc3ccccc3)C2=O)[C@H](c2ccc(CO)cc2)N1Cc1ccccc1C(F)(F)F,1.88,-0.911,-0.676,-2.02,-0.368,-0.721,1.78,-1.04,-0.749,-0.666 (inactive),-0.373,0.174 (inactive),1.18 (inactive),-0.116 (inactive),0.172 (inactive),-0.896,-0.128,-0.916,-0.0921,-1.45
CCCC[C@H]1OB(O)C[C@H]2C1=C(C)Cn1c(=O)n(-c3ccccc3)c(=O)n12,0.247,0.299,-0.144,-0.0265,0.415,0.321,-0.281,0.493,0.0939,0.169 (inactive),0.0677,0.007 (inactive),-0.444 (inactive),0.222 (inactive),-0.251 (inactive),-0.124,0.0301,0.363,-0.0931,0.759
CCOC1=C2C(c3ccc(C)cc3)N(S(=O)(=O)c3ccc(C)cc3)CC2n2c(=O)n(-c3ccccc3)c(=O)n2C1 (stereo not given),0.229,1.16,0.206,0.933,0.876,0.747,0.374,0.53,0.755,1.09 (inactive),0.323,-0.576 (inactive),1.11 (inactive),0.0331 (inactive),0.0749 (inactive),1.09,0.0135,0.301,0.254,0.254
CN1C(=O)C2C(C1=O)C1C=C(c3ccc(CO)cc3)C2C(C2CC2)N1Cc1cc2c(cc1Br)OCO2 (stereo not given),2.81,1.23,1.47,0.976,1.23,0.784,1.34,0.175,1.18,-1.9 (inactive),0.164,-5.17 (inactive),-0.401 (inactive),0.622 (inactive),-1.62 (inactive),1.75,0.138,1.16,1.65,0.796
COc1ccc([Si](C)(C)[C@H]2[C@H](CC(=O)N3CCC[C@H]3CO)O[C@@]3(C(=O)N(c4ccccc4)c4ccccc43)[C@@H]2C)cc1,0.318,0.0005,0.223,-0.445,0.813,0.441,0.16,0.992,0.0807,0.72 (inactive),-0.154,-3.6 (inactive),0.355 (inactive),-0.636 (inactive),-0.38 (inactive),-0.124,-0.154,0.656,0.0932,1.23
COc1ccc([Si](C)(C)[C@@H]2[C@@H](CC(=O)N3Cc4ccccc4C[C@H]3CO)O[C@]3(C(=O)N(Cc4cccc(N5C(=O)COc6ccccc65)c4)c4ccccc43)[C@H]2C)cc1,1.16,1,0.261,0.269,1.26,1.76,-0.0295,1.25,0.0948,-0.438 (inactive),-0.0857,-4.33 (inactive),-0.219 (inactive),3.56 (inactive),-0.431 (inactive),0.535,-0.18,0.718,0.301,1.57
COCCOC(=O)N1C(=O)[C@@]2(c3cc(C#CCC(C(=O)OC)C(=O)OC)ccc31)[C@H](c1ccccc1OCCO)N1[C@H](c3ccccc3)[C@H](c3ccccc3)OC(=O)[C@H]1[C@@H]2C(=O)Nc1nc2ccccc2s1,2.04,0.946,0.767,0.945,1.16,1.58,-1.64,1.55,0.577,-2.57 (inactive),0.964,-2.67 (inactive),-1.9 (inactive),-0.375 (inactive),-0.705 (inactive),0.129,0.135,0.983,1.08,1.49
COCCCNC(=O)[C@@]1(Sc2ccc(C)cc2)CC(=O)N(Cc2ccccc2)[C@@H]1c1ccc(CO)cc1,0.068,-0.277,-0.166,-1.56,-0.489,-0.236,-0.0602,-1.03,-0.4,0.542 (inactive),-0.114,0.101 (inactive),-0.578 (inactive),-0.438 (inactive),0.579 (inactive),-0.82,-0.0193,0.366,-0.607,-0.168
C=C(/C(=C/C[C@@H](OC(=O)c1ccncc1)c1ccc(CO)o1)c1cc(C(=O)OC)ccc1OC)C(C)C,1.02,1.23,0.317,0.415,1.09,1.3,0.375,1.24,0.553,-4.24 (inactive),0.569,-0.82 (inactive),-0.0553 (inactive),8.87 (active),3.69 (inactive),0.229,0.0633,1.24,0.946,1.2
C=CC[C@@]1(C(N)=O)N=C(c2ccc(OCCCO)cc2)O[C@@H]1c1ccccc1N=[N+]=[N-],1.91,1.24,0.231,0.183,1.34,1.14,0.755,1.04,1.13,-5.82 (inactive),0.373,-0.656 (inactive),-0.0376 (inactive),0.614 (inactive),-1.89 (inactive),0.496,0.195,1.02,0.705,0.821
